Only a selection was taken, and hits are over-represented in it overall.
JMJD2E inh: JMJD2E (human) inhibition; B2RXH2; JMJD2E catalytic domain, FDH-coupled NADH fluorescence (FDH is formaldehyde dehydrogenase); Potency, µM (series often up to 57.1 µM), without a hit: top-dose activity change, negative = inhibition, most hits filed as inhibitors; 230,000 compounds, 1.6% hits; AID 2147; active = well fitted inhibition curve with a large enough effect, not every such curve was filed as active; inconclusive = small, poorly fitted or top-dose-only effect, or another doubt; inactive = no such curve, though single readings can be large or run the other way;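 note: 0% = wells with enzyme and -100% = buffer wells without enzyme; nearly all actives have a fitted effect of over 50% in size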
Target sequence (B2RXH2 1-337 limits assumed): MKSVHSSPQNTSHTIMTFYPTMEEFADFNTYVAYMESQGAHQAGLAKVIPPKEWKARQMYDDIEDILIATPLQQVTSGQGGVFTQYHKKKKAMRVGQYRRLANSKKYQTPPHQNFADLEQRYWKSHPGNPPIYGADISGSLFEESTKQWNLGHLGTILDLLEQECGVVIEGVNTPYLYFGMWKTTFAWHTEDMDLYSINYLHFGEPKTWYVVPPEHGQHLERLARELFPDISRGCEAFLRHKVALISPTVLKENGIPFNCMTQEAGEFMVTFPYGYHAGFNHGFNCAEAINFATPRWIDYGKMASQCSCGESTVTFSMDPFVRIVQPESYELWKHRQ
L3MBTL1 inh: blocks human L3MBTL1; 230,000 compounds, 0.66% hits; AlphaScreen L3MBTL1–H3K9me1 peptide binding; Potency, µM (highest dose often 57.1 µM), for inactives: at the highest dose activity, negative = inhibition, hits mostly inhibitors; AID 485360; note: nearly all actives have a fitted effect of over 60% in size
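L3MBTL1 50 nM + b-AHA-H3(1-15)K9me1 75 nM, 30 min RT; compound added, 30 min RT; streptavidin donor/Ni-chelate acceptor beads 10 ug/mL each final, 30 min RT dark; AlphaScreen read.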
RECQ1 inh: RECQ1 (human) helicase inhibition; P46063; RECQ1 DNA unwinding, red fluorescence kinetic read; Potency, µM (titrated, usually from 57.3 µM), for inactives: at the top dose activity, negative = inhibition, usual class: inhibitors; 240,000 compounds, 0.54% hits;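 note: plate controls were vehicle for no effect and no enzyme for full effect; nearly all actives have a fitted effect of over 30% in size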
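50 nM RECQ1T1 preincubated 15 min with compound in Tris pH 8.0 buffer with MgCl2, DTT, Tween-20 and 2.5 ug/ml poly(dI-dC); started with 200 nM TAMRA/BHQ-2 forked duplex and 2 mM ATP. Unwinding read as fluorescence (525/598 nm), two reads 2 h apart.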
APEX1 inh: inhibitors of human APE1 endonuclease; recombinant APE1, TAMRA/BHQ-2 abasic DNA cleavage fluorescence; P27695; Potency, µM (series often up to 65.8 µM), for the others: top-dose activity change, negative = inhibition, hits mostly inhibitors; 350,000 compounds, 0.35% hits; AID 2517;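 note: plate controls were vehicle for no effect and reference inhibitor for full effect; nearly all actives have a fitted effect of over 55% in size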
Target sequence (P27695 whole entry, looked up): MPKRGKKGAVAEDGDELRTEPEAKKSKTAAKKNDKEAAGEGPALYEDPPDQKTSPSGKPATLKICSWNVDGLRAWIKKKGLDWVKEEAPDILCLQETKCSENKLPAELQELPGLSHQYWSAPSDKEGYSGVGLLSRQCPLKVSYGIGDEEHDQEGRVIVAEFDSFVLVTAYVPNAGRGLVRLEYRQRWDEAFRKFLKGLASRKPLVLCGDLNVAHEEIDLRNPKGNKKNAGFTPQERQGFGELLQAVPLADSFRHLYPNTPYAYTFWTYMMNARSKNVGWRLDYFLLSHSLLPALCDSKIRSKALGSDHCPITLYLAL
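Compound pre-exposure to 0.75 nM APE1, 15 min at ambient temperature. Reaction initiated with 50 nM TAMRA/BHQ-2 THF substrate, read immediately in kinetic mode, 525 nm excitation, 598 nm emission.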
BLM helicase inh: blocks DNA unwinding by human BLM helicase | recombinant BLM DNA unwinding, fluorescence dequenching | Potency, µM (top dose mostly 56.1 µM), inactives show at the highest dose activity change, negative = inhibition, most hits filed as inhibitors | 350,000 compounds, 0.2% hits | AID 2528;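 note: plate controls were vehicle for no effect and no enzyme for full effect; nearly all actives have a fitted effect of over 35% in size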
Starred values were filed as active, the others as inactive; i = inactive; ? = inconclusive; . = no result shown; ! = a repeat was not active; [ ] = dose if it differs, or a comment. Unless noted, calls come from the whole dose curve; as a rule, active = well fitted curve in the direction sought with a large enough effect; inconclusive = small, poorly fitted or top-dose-only effect, or another doubt; inactive = no such curve, though single readings can be large; an effect the other way counts as inactive or inconclusive. Unless noted, % is set by controls: 0 for no effect and ±100 for the full control effect; potency is the fitted concentration of half-maximal effect.

SMILES	JMJD2E inh	L3MBTL1 inh	RECQ1 inh	APEX1 inh	BLM helicase inh
COc1ccc(C2CC(=O)Nc3cc(OC)c(OC)cc32)cc1Br (centres undefined)	.	-13%	.	7%	-3%
Cc1ccc(S(=O)(=O)n2nc(-n3c(C)ccc3C)c3c(F)cccc32)c2ccccc12	8%	.	-17%	0%	0%
CCOC(=O)c1ccc(-n2c(O)c(/C=N/NC(=O)C3COc4ccccc4O3)c3ccccc3c2=O)cc1 (centres undefined)	25µM*	-4%	-5%	-4%	-2%
O=C(O)c1ccccc1NCc1ccco1	?	-2%	i	1%	-1%
O=C(Nc1ccc(F)c(Cl)c1)Nc1csc2ccccc12	2%	.	-9%	-4%	-9%
CC1(OC(=O)CCc2ccccc2)C(=O)C=C2C=C(c3ccc(C#N)cc3)N(CC3CC3)C=C2C1=O (centres undefined)	?	.	11%[11.5 µM]	-3%[12.4 µM]	-6%[12.4 µM]
CCCC(=O)NC(c1ccco1)c1cc([N+](=O)[O-])c2cccnc2c1O (centres undefined)	28µM*	.	-9%	2%	-26%
COc1cc(NC(=O)C2=C(C)OCCS2)c(Cl)cc1C(=O)NCCN(C)C	.	.	.	2%	0%
N#CC(C#N)=Cc1ccc(NC(=O)c2ccc(Br)cc2)cc1	20µM*	.	-5%	-5%	-12%
CNC(=S)N(Cc1ccccc1)Cc1cccnc1	3%	.	9%	-9%	0%
O=C1NC(=S)N(C(=O)c2ccc(F)cc2)/C1=C/c1ccccc1	-3%	-19%	0%	6%	22µM*
CC(C)NC(=O)c1cnc2sc(N3CCCCCC3)nn2c1=O	.	.	.	.	-5%
CCCCC(=O)Nc1ccc(C(=O)NNC(=O)c2ccc(C)c(Br)c2)cc1	3%	-2%	-9%	25µM*	-13%
CCN(CC)[C@@H](C)CN1c2ccccc2Sc2ccccc21	7.9µM*	.	-6%[25.9 µM]	.	-13%[21.4 µM]
O=C(O)c1cc(O)c2c(c1)[C@H]([C@H]1c3cc(C(=O)O)cc(O)c3C(=O)c3c(O[C@@H]4O[C@H](CO)[C@@H](O)[C@H](O)[C@H]4O)cccc31)c1cccc(O[C@@H]3O[C@H](CO)[C@@H](O)[C@H](O)[C@H]3O)c1C2=O	.	.	.	0.4µM*	.
O=S(=O)(c1ccc(Oc2ccc(Cl)cc2)nc1)N1CCOCC1	.	2%	.	4%	.
Cc1cccc2sc(NC(=O)C3CCN(S(=O)(=O)c4cc([N+](=O)[O-])ccc4Cl)CC3)nc12	13µM*	?	-3%	1%	-4%
CN(c1ccccc1C(=O)N1CCN(c2cccc(Cl)c2)CC1)S(C)(=O)=O	12%	5%	-4%	-2%	-4%
CC1(C)CC(=O)C(C=Nc2ccc(C(=O)c3ccccc3)cc2N=CC2=C(O)CC(C)(C)CC2=O)=C(O)C1	20µM*	?	-4%	17%	-15%
C/C(=N\Nc1ccc(Cl)c(C(=O)O)c1)c1ccc[nH]1	-10%	28µM*	-13%	?	-3%
CCC1=NN(C(=O)c2ccc(C)cc2)C(O)(c2ccc(Br)cc2)C1 (centres undefined)	-12%	-13%	-2%	1%	-3%
O=C(CCC1N=C2c3ccccc3N=C(SCc3ccc(F)cc3)N2C1=O)NCc1cccs1 (centres undefined)	.	.	.	.	-2%
COc1ccc(C(=O)CN2C(=O)N(c3cc(C)ccc3C)S(=O)(=O)c3ccccc32)cc1	.	.	.	.	-6%
Cc1[nH]n(-c2ccccc2)c(=S)c1C=Nc1ccc([N+](=O)[O-])cc1	6.3µM*	3%	-16%	1%	-1%
COc1cc(Br)c(Br)cc1N	0%	3.5µM*	i	-7%	-10%
SMILES	JMJD2E inh	L3MBTL1 inh	RECQ1 inh	APEX1 inh	BLM helicase inh
COc1ccc(OC)c(-c2csc(NC(=O)COC(=O)c3ccc(NC(=O)CC#N)cc3)n2)c1	.	?	.	15µM*	.
CC1(NC(=O)CC[N+](C)(C)CCO)CS(=O)(=O)CC1S(=O)(=O)[O-] (centres undefined)	8%	13µM*	-6%	10%	5%
Nc1ccn([C@@H]2O[C@H](CO)[C@@H](O)[C@@H]2O)c(=O)n1	0.89µM*!	6%	-2%	2%	-12%
CCC(CC)C1C(C#N)=C(N)Oc2cc(C)oc(=O)c21 (centres undefined)	0%	.	-11%	17%	-5%
COc1cc(C(C#N)N2N=C(c3ccccc3)CC2c2ccccc2)ccc1O (centres undefined)	-25%	12%	i	-2%	0%
O=C(Nc1ccccc1)/C(=C/c1ccccc1)c1ccccc1	28µM*	-3%	-19%	-4%	-7%
Cc1cc(S(=O)(=O)NC2CCCCC2)c(C)s1	-2%	-3%	-8%	-1%	-1%
c1csc(-c2nc3ccccc3s2)c1	?	37%	i	?	1%
CN(C)c1ccnc(C(=O)O)c1	2.8µM*	.	-18%	13%	-14%
CN=c1scc(-c2cccs2)n1/N=C/c1ccc(O)c(O)c1O	14µM*	14µM*	6.3µM*	6.3µM*	-18%
O=C(NC1CCCCC1)C(c1ccc(O)c(O)c1)N(C(=O)Cn1nnc2ccccc21)c1cccc(O)c1 (centres undefined)	16µM*	?	-8%	-11%	-12%
Cc1cc(-c2n[nH]c(=S)n2/N=C/c2ccc(Cl)c([N+](=O)[O-])c2)n[nH]1	?	-2%	-5%	20%	2%
Nc1c(C(=O)O)ccc2c1C(=O)c1ccccc1C2=O	3%	-21%	?	?	-15%
COc1ccc(CCNCC(=O)Nc2ccc(C)c(S(=O)(=O)N(C)C)c2)cc1	28µM*	1%	i	10%	-1%
C=CCc1cccc(/C=N/NC(=O)c2ccccc2OC)c1O	32µM*	.	-6%	-6%	-6%
COc1ccc(-c2cc(C(F)(F)F)nc(SCCC(=O)Nc3cc(C)on3)n2)cc1	22µM*	.	-8%	1%	5%
O=C(Nc1ccc2ccccc2n1)Nc1ccccc1F	.	.	.	68%	-5%
CCn1c(CSc2nnc(-c3cccnc3)n2-c2ccccc2C)nc2cc(C(=O)O)ccc21	?	?	32µM*	?	-16%
O=C(/C=C/c1ccccc1)/C=C/c1ccccc1	-4%	0%	14µM*	10%	-13%
Cc1ccc2c(c1)C1CC(C)(O2)N(c2cccc(C(=O)NC3CCN(Cc4ccccc4)CC3)c2)C(=O)N1 (centres undefined)	.	.	.	24µM*	1%
O=C(CSc1nc2sc3c(c2c(=O)n1-c1ccccc1)CCCC3)N/N=C/c1ccccc1C(=O)O	.	.	.	11µM*	?
Cn1nc(-c2ccccc2)nc1-c1ccccc1	.	0%	.	13%	.
Nc1c(C(=O)NCc2ccco2)sc2nc3c(cc12)C(=O)CCC3	-3%	32µM*	-24%	?	-30%
Cc1nn(-c2ccccc2)c(N2CCCC2)c1/C=N/NC(=O)c1ccccc1O	?	6%	11%	-7%	-13%
COc1ccc(C(=O)COC(=O)c2ccccc2O)c(OC)c1	.	8.9µM*	.	-15%	.
